Data as given in the supplement of paper PMC10849652.
About 7,900 targets were measured; listed, in parts, are those with a hit and a random draw of the rest. About 0.6% of all pairs of compound and target were hits.

These targets were tested with COc1cccc2cc(-c3nc([C@H]4CC[C@H](C(=O)O)CC4)n4ncnc(N)c34)[nH]c12 (assay: log2 fold change, soluble protein after heating vs DMSO (PISA); higher = thermal stabilisation; K562 cells, 10 uM, 30 min; active = over 0.2 and 3.5 SD of the protein, either way, in both replicates (recomputed)).
Outline: (§1)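 Aliquots of K562 cells (2×10^6 cells/mL) treated with 10 μM compound for 30 min were heated for 3 min over 48°C-58°C. After pooling and extraction in PBS with 0.5% NP-40 at 4°C, soluble protein from a 21,000xg, 90 min spin was quantified by TMTpro 16plex LC-MS/MS with channel sums equalised. Thermal stability is expressed against control samples, from duplicates, as a log2 fold change.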

Sequence of UniProt Q9NUM4 (Q9NUM4 whole entry, looked up): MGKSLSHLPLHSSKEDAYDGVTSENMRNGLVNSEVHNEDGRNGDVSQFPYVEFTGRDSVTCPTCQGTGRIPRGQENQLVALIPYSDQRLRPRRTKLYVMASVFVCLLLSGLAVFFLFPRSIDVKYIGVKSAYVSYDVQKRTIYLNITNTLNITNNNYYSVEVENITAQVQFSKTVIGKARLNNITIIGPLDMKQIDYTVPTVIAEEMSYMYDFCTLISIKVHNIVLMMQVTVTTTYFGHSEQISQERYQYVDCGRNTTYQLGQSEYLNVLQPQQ
Sequence of WASHC2C, A0A096LPC5 (A0A096LPC5 whole entry, looked up): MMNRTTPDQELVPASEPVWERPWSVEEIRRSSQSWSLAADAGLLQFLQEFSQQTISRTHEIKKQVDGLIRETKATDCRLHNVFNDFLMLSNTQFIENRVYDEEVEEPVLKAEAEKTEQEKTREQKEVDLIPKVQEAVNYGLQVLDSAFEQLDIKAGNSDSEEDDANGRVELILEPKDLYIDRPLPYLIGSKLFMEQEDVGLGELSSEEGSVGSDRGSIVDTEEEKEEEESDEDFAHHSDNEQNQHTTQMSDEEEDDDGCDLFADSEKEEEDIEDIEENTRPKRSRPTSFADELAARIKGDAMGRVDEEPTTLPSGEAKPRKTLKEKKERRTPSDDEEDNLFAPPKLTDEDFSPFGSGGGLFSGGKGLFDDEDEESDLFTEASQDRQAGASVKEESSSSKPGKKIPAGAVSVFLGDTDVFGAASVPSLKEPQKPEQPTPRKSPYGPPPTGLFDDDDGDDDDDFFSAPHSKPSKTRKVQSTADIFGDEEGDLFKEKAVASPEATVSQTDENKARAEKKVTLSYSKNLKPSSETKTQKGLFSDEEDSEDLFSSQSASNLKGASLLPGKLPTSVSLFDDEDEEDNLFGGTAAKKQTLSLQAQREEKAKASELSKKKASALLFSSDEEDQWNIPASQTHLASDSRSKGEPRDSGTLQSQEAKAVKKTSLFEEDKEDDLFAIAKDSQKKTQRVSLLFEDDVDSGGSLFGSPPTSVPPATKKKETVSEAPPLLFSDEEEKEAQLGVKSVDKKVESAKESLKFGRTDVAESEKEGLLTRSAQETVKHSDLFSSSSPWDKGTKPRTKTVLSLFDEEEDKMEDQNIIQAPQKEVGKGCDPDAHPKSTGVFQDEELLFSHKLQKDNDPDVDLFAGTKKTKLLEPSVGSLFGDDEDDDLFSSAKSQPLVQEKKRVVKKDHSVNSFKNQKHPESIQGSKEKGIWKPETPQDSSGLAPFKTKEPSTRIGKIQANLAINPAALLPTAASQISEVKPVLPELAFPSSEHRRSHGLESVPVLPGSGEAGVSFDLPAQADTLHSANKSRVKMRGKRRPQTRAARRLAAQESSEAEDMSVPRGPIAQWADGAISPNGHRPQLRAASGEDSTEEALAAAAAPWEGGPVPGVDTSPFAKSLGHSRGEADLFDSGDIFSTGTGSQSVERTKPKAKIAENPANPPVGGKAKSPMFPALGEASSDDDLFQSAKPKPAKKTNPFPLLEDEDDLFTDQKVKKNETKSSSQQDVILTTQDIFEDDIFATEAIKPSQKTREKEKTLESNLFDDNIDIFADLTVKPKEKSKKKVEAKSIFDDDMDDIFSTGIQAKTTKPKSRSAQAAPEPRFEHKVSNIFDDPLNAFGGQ
Sequence of UniProt Q92890 (Q92890 whole entry, looked up): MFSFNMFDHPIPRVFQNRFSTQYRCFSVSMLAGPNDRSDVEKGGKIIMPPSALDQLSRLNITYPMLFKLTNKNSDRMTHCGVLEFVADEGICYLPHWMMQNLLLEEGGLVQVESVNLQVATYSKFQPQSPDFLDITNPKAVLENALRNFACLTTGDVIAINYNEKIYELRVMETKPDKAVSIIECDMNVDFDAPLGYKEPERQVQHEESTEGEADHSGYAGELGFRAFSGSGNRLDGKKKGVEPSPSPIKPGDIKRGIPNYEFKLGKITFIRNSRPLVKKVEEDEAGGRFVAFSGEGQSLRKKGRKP
Sequence of UniProt Q9UHP3 (Q9UHP3 whole entry, looked up): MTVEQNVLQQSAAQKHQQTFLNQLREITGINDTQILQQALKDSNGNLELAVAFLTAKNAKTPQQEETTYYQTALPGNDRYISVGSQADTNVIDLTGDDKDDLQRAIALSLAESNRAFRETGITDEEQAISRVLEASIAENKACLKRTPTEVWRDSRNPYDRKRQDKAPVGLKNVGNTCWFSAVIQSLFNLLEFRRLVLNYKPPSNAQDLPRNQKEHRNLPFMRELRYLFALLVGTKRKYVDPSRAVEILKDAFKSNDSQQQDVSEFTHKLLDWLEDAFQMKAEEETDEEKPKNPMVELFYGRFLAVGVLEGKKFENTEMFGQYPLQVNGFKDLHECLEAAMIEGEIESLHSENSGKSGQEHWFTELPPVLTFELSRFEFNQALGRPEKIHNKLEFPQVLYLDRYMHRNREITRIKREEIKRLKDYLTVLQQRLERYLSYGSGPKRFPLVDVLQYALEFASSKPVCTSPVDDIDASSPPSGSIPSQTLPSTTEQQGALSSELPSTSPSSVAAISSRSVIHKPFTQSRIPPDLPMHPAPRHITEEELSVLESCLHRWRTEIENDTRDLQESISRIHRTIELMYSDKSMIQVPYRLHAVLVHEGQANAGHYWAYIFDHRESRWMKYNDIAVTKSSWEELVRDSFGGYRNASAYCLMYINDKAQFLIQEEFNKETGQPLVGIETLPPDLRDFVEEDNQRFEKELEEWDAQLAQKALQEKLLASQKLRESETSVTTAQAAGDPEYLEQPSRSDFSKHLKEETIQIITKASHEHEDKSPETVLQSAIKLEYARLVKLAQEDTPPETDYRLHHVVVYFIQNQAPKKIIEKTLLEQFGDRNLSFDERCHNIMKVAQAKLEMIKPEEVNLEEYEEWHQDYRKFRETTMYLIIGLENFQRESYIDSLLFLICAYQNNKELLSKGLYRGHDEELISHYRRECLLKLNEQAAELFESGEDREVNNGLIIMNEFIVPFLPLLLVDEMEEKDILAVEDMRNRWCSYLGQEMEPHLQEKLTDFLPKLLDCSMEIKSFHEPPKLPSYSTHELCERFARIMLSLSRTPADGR
Sequence of UniProt Q8WVY7 (Q8WVY7 whole entry, looked up): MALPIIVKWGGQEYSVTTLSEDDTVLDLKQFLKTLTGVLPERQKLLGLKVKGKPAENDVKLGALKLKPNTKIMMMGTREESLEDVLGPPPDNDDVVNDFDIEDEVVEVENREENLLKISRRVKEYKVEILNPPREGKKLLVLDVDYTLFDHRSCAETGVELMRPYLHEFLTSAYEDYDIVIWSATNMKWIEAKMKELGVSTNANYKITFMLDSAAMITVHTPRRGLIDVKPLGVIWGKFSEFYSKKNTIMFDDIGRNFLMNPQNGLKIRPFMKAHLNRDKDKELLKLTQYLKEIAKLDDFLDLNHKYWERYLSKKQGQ
Sequence of UniProt Q9Y5K5 (Q9Y5K5 whole entry, looked up): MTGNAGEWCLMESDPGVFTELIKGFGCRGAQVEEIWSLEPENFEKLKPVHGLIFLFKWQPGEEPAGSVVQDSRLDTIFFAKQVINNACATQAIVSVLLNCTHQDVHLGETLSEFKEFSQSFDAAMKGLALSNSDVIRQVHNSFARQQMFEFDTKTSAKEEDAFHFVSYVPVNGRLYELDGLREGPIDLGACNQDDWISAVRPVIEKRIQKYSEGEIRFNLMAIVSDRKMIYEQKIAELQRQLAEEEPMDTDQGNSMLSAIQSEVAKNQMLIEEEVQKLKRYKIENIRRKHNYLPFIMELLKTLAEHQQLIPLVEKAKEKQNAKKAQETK
Sequence of UniProt Q9UEU0 (Q9UEU0 whole entry, looked up): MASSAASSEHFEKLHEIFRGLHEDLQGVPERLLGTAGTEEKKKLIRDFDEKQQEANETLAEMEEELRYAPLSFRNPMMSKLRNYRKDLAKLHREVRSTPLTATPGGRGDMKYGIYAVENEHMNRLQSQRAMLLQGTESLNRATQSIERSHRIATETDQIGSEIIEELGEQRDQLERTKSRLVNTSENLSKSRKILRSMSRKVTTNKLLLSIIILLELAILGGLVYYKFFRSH
Sequence of UniProt P21796 (P21796 whole entry, looked up): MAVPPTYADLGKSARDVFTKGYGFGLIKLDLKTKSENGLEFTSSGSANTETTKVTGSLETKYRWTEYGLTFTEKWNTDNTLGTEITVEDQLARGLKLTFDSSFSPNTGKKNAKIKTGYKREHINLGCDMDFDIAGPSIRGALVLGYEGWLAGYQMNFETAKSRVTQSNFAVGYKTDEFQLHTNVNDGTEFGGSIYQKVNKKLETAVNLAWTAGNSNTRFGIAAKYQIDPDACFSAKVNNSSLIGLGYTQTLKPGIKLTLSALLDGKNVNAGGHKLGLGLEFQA
Sequence of UniProt Q8N1B4 (Q8N1B4 whole entry, looked up): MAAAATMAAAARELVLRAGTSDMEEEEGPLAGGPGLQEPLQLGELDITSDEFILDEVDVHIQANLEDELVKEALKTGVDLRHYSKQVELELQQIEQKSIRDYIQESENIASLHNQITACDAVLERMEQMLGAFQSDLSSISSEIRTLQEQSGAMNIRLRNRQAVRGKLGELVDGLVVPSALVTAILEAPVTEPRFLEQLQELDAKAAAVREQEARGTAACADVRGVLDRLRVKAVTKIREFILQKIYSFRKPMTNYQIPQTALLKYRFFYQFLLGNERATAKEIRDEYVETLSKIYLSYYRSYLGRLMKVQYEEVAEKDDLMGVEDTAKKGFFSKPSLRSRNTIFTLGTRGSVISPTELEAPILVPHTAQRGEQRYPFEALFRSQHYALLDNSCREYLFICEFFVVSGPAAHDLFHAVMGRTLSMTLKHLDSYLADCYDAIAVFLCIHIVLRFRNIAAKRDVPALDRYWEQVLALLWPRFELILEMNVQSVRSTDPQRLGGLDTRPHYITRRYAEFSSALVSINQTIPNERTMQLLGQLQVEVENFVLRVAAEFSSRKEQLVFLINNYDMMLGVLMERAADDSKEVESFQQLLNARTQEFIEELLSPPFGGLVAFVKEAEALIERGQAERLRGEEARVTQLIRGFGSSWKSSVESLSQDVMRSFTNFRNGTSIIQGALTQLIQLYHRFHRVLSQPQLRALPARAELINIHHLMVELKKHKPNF

log2 fold change, inactive:
TSG101 (UniProt Q99816) 0.016
VTA1 (UniProt Q9NP79) -0.008
VDAC1 (UniProt P21796) 0.052
WASHC2C, A0A096LPC5 0.098
VTI1B (UniProt Q9UEU0) 0.137
UBE2Q1 (UniProt Q7Z7E8) -0.044
TMEM106B (UniProt Q9NUM4) 0.057
TMEM164 (UniProt Q5U3C3) 0.198
USP48 isoform 8 (UniProt Q86UV5) -0.018
USP15 (UniProt Q9Y4E8) -0.05
UFD1 isoform 1 (UniProt Q92890) 0.033
WDR46 (UniProt O15213) -0.018
USP14 (UniProt P54578) -0.043
XPNPEP3 (UniProt Q9NQH7) 0.078
UCHL5 (UniProt Q9Y5K5) -0.031
VPS16 (UniProt Q9H269) -0.017
VAMP7 (UniProt P51809) 0.012
XPO1 (UniProt O14980) 0.001
TNFRSF10A (UniProt O00220) -0.002
UBLCP1 (UniProt Q8WVY7) -0.034
TMEM189-UBE2V1 (UniProt I3L0A0) 0.112
WASH2P (UniProt Q6VEQ5) -0.036
VTI1A (UniProt Q96AJ9) 0
TNNC2 (UniProt P02585) 0.045
TMEM223 (UniProt A0PJW6) 0.038
U2AF1 isoform 2 (UniProt Q01081) 0.045
XRCC5 (UniProt P13010) -0.087
TNPO1 (UniProt Q92973) -0.012
VPS52 (UniProt Q8N1B4) -0.022
TMEM263 (UniProt Q8WUH6) 0.065
USP25 isoform 3 (UniProt Q9UHP3) 0.022
VPS50 (UniProt Q96JG6) -0.027
UBAP1 isoform 4 (UniProt Q9NZ09) -0.018
TNPO2 (UniProt O14787) -0.038
VPS18 (UniProt Q9P253) -0.041
TRIM28 (UniProt Q13263) -0.03

These targets were tested with CS(=O)(=O)CCNCc1ccc(-c2ccc3ncnc(Nc4ccc(OCc5cccc(F)c5)c(Cl)c4)c3c2)o1 [lapatinib] in the same assay as above.
Outline: as §1

log2 fold change, inactive:
TSG101 (UniProt Q99816) -0.013
VTA1 (UniProt Q9NP79) -0.014
VDAC1 (UniProt P21796) 0
WASHC2C, A0A096LPC5 -0.141
VTI1B (UniProt Q9UEU0) 0.002
UBE2Q1 (UniProt Q7Z7E8) 0.01
TMEM106B (UniProt Q9NUM4) -0.005
TMEM164 (UniProt Q5U3C3) -0.06
USP48 isoform 8 (UniProt Q86UV5) 0.002
USP15 (UniProt Q9Y4E8) -0.021
UFD1 isoform 1 (UniProt Q92890) 0.018
WDR46 (UniProt O15213) -0.006
USP14 (UniProt P54578) 0.031
XPNPEP3 (UniProt Q9NQH7) -0.024
UCHL5 (UniProt Q9Y5K5) -0.023
VPS16 (UniProt Q9H269) -0.006
VAMP7 (UniProt P51809) -0.005
XPO1 (UniProt O14980) -0.023
TNFRSF10A (UniProt O00220) -0.073
UBLCP1 (UniProt Q8WVY7) 0.021
TMEM189-UBE2V1 (UniProt I3L0A0) 0.011
WASH2P (UniProt Q6VEQ5) 0.016
VTI1A (UniProt Q96AJ9) 0.021
TNNC2 (UniProt P02585) -0.027
TMEM223 (UniProt A0PJW6) 0.018
U2AF1 isoform 2 (UniProt Q01081) 0
XRCC5 (UniProt P13010) 0.024
TNPO1 (UniProt Q92973) -0.005
VPS52 (UniProt Q8N1B4) -0.043
TMEM263 (UniProt Q8WUH6) -0.045
USP25 isoform 3 (UniProt Q9UHP3) 0.001
VPS50 (UniProt Q96JG6) -0.006
UBAP1 isoform 4 (UniProt Q9NZ09) 0.23
TNPO2 (UniProt O14787) -0.048
VPS18 (UniProt Q9P253) 0.033
TRIM28 (UniProt Q13263) -0.005
